PubChem BioAssay (NCI)
The panel holds about 83,000 compounds, 20% with a hit somewhere; the sample as a whole holds those more often.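 Interpretation: 100, growth as untreated; towards 0, rising growth inhibition; 0, no net growth; 0 to -100, cell death. Compounds scoring below 10 were considered active.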 Unmarked numbers belong to inactive results. The source made the active and inactive calls.

Columns and labels:
Test in all cases: NCI-60 one-dose screen, 48 h (100 = growth as untreated, 0 = no growth, -100 = all killed)
Conditions in all cases: 10 µM unless noted
SK-MEL-2 melanoma = system: SK-MEL-2 melanoma
EKVX NSCLC = system: EKVX NSCLC
SN12C renal = system: SN12C renal
UO-31 renal = system: UO-31 renal
TK-10 renal = system: TK-10 renal
ACHN renal = system: ACHN renal
CAKI-1 renal = system: CAKI-1 renal
A498 renal = system: A498 renal
CCRF-CEM leukemia = system: CCRF-CEM leukemia
SR leukemia = system: SR leukemia
RPMI-8226 leukemia = system: RPMI-8226 leukemia
OVCAR-5 ovarian = system: OVCAR-5 ovarian
OVCAR-4 ovarian = system: OVCAR-4 ovarian
SK-OV-3 ovarian = system: SK-OV-3 ovarian
IGROV1 ovarian = system: IGROV1 ovarian
OVCAR-3 ovarian = system: OVCAR-3 ovarian
HS 578T breast = system: HS 578T breast
NCI/ADR-RES ovarian = system: NCI/ADR-RES ovarian
OVCAR-8 ovarian = system: OVCAR-8 ovarian
MOLT-4 leukemia = system: MOLT-4 leukemia

Row | SMILES | growth (SK-MEL-2 melanoma) | growth (EKVX NSCLC) | growth (SN12C renal) | growth (UO-31 renal) | growth (TK-10 renal) | growth (ACHN renal) | growth (CAKI-1 renal) | growth (A498 renal) | growth (CCRF-CEM leukemia) | growth (SR leukemia) | growth (RPMI-8226 leukemia) | growth (OVCAR-5 ovarian) | growth (OVCAR-4 ovarian) | growth (SK-OV-3 ovarian) | growth (IGROV1 ovarian) | growth (OVCAR-3 ovarian) | growth (HS 578T breast) | growth (NCI/ADR-RES ovarian) | growth (OVCAR-8 ovarian) | growth (MOLT-4 leukemia)
1 | CCCCNC(=O)Oc1ccc(/C(=C(\C)c2ccc(Cl)cc2)c2ccc(OCCN3CCCCC3)cc2)cc1 | 98.6% | 76.9% | 80.5% | 58.8% | 87% | 94% | 92.5% | 85.2% | 72.7% | 7.74% (active) | 73.4% | 71.8% | 73.5% | 68.8% | 83.5% | 80% | 85% | 85.2% | – | –
2 | N#CC1=C(N)Oc2c(sc3c(Br)cccc23)C1c1ccc([N+](=O)[O-])cc1 (stereo unspecified) | 39.6% | 58.9% | 13.5% | 34.6% | 71.9% | 26.8% | 27.1% | -11.8% (active) | 10% | -8.87% (active) | – | 31.1% | – | 34% | – | 3.67% (active) | 10.8% | -26.9% (active) | 25.3% | –
3 | COc1ccc(OC)c(/C=C/c2nnc(Nc3ccccc3)o2)c1 | 95% | 89.9% | 90.1% | 94.5% | 92.5% | 97.2% | 78.3% | 73.7% | 87.2% | – | – | 93.2% | 102% | 109% | 109% | 103% | 98.5% | 94.1% | 105% | 68.3%
4 | O=C(S)CNC(=O)c1ccccc1 | 101% | 95.8% | 95.6% | 76.5% | 91.6% | 103% | 90.7% | 83.5% | 89.9% | – | – | 93.1% | 110% | 89.4% | 105% | 101% | 79.5% | 96.5% | 101% | 87.7%
5 | CCCCOc1nc2ccc(OC)cc2cc1-c1cc(-c2ccc(Cl)cc2)nc(-c2ccc(Cl)cc2)c1 | 103% | 98.2% | 101% | 90% | 104% | 96.3% | 104% | 83.5% | 103% | 107% | – | 98.7% | 99.5% | 108% | 105% | 112% | 100% | 105% | 104% | –
6 | C=C1CC[C@H](C(C)C)[C@@H]2[C@H]1[C@H]1CC(=C)[C@@H](O)CC[C@@](C)(O)[C@@H]2O1 | 80.9% | 98.1% | 109% | 82.6% | 103% | 95.8% | 95.1% | 89.3% | 94% | – | 93.3% | 79.5% | 98.5% | 109% | 107% | 101% | 92.4% | 85.9% | 99.4% | –
7 | O=CN(SSN(C=O)C1CCCCC1)C1CCCCC1 | 111% | 95.3% | 99.7% | 60.6% | 106% | 105% | 101% | 116% | 111% | – | 120% | 113% | 101% | 113% | 100% | 107% | 112% | 116% | 104% | –
8 | CN(C)CCS(=O)(=O)Nc1cc(-c2ccc3ncc(C#N)c(Nc4ccc(F)c(Cl)c4)c3c2)cnc1Cl | -40.4% (active) | -43.5% (active) | 0.75% (active) | -55.5% (active) | -35.5% (active) | 8.58% (active) | -42.3% (active) | -49.9% (active) | 1.06% (active) | -12.5% (active) | – | -43.8% (active) | -5.26% (active) | -35.1% (active) | -43.3% (active) | -59.8% (active) | -10.5% (active) | 63.7% | -10.8% (active) | –
9 | CCOC(=O)NCCc1ccccc1 | 104% | 111% | 99.2% | 76.3% | 112% | 110% | 86% | 110% | 116% | 74% | – | 112% | 121% | 106% | 85.3% | 116% | 105% | – | – | –
10 | COc1cc(/C=C/c2c(C(C)=O)c(C)nc3ccccc23)cc(OC)c1OC | 47.9% | 52.4% | 35.3% | 36.7% | 78.8% | 37.6% | 24.7% | -23.8% (active) | 21.3% | – | 23.6% | 61.3% | – | 36.6% | 32% | 15.1% | -16.7% (active) | 23.1% | 52.6% | –
11 | Cc1ccc(-c2cnc3sc(C(=O)NCCc4ccccc4)c(C)n23)cc1 | 108% | 86.8% | 93.2% | 75.1% | 139% | 94.2% | 94.1% | 101% | 64.7% | 110% | – | 98.5% | 67% | 84.6% | 80.5% | 79.4% | 86.4% | 104% | 96.9% | –
12 | O=C(Oc1cccc2ccccc12)Oc1cccc2ccccc12 | 104% | 88.3% | 97.2% | 55% | 139% | 98% | 86.8% | 107% | 88.7% | – | 113% | 103% | 113% | 102% | 73.6% | 79.4% | 106% | 103% | 107% | –
13 | Cc1ccccc1C(=O)NN | 99.9% | 108% | 108% | 70.7% | 105% | 106% | 98.3% | 117% | 100% | 86.2% | – | 121% | 117% | 98.8% | 85.8% | 126% | 106% | – | 109% | –
14 | O=C(Cc1ccc(F)c(Cl)c1)Nc1cc(C2(C(F)(F)F)CC2)nn1CC1CCCCC1 | -48.8% (active) | 3.93% (active) | 6.18% (active) | -3.33% (active) | 3.08% (active) | -7.99% (active) | -14.3% (active) | -33.2% (active) | 20.1% | – | 4.24% (active) | 0.818% (active) | 13.5% | -19.9% (active) | 24.5% | 6.25% (active) | -0.843% (active) | 4.86% (active) | 8.52% (active) | –
15 | CCCCn1c(=O)c(-c2cc(-c3ccc(Cl)cc3)nc(-c3ccc(Cl)cc3)c2)cc2cc(Cl)ccc21 | 120% | 105% | 91.2% | 88.4% | 107% | 107% | 94.3% | 123% | 104% | 106% | – | 98.4% | 105% | 102% | 103% | 117% | 108% | 109% | 101% | –
16 | O=c1c2cc(F)ccc2sc2c(N3CCNCC3)nc3ccccc3c12 | 103% | 72.5% | 61.7% | 28.8% | 58.8% | 7.74% (active) | -48.4% (active) | 30.3% | -27.5% (active) | -56.3% (active) | – | 73.1% | -22.2% (active) | 84.4% | 48% | -79.6% (active) | 46.3% | 18.7% | 11% | –
17 | NC1CCN(c2nc(Nc3cccc(C(F)(F)F)c3)c3c(=O)[nH]ccc3n2)CC1 | -77.6% (active) | 4.44% (active) | -75.8% (active) | -80.8% (active) | -26.9% (active) | -70% (active) | -13.8% (active) | 93.9% | -18.4% (active) | – | -45.4% (active) | 14.9% | -49.7% (active) | -76.1% (active) | -46.2% (active) | -72.2% (active) | -24.5% (active) | -30.8% (active) | – | –
18 | S=c1nc(-c2ccccc2)oc(=NC2CCCCC2)n1C1CCCCC1 | 37.9% | 24.4% | 67.9% | 46.5% | 32.8% | 15.4% | 75.4% | 86.8% | -6.7% (active) | – | -8.22% (active) | 86.2% | 33.9% | 87.7% | -25.9% (active) | 11.8% | 43.1% | 32.5% | – | –
